The supplement of paper PMC7724964

T1: NUP98 730-880 Nucleoporin2 (domain begin residue: 730, domain end residue: 880), P52948
T1 chain: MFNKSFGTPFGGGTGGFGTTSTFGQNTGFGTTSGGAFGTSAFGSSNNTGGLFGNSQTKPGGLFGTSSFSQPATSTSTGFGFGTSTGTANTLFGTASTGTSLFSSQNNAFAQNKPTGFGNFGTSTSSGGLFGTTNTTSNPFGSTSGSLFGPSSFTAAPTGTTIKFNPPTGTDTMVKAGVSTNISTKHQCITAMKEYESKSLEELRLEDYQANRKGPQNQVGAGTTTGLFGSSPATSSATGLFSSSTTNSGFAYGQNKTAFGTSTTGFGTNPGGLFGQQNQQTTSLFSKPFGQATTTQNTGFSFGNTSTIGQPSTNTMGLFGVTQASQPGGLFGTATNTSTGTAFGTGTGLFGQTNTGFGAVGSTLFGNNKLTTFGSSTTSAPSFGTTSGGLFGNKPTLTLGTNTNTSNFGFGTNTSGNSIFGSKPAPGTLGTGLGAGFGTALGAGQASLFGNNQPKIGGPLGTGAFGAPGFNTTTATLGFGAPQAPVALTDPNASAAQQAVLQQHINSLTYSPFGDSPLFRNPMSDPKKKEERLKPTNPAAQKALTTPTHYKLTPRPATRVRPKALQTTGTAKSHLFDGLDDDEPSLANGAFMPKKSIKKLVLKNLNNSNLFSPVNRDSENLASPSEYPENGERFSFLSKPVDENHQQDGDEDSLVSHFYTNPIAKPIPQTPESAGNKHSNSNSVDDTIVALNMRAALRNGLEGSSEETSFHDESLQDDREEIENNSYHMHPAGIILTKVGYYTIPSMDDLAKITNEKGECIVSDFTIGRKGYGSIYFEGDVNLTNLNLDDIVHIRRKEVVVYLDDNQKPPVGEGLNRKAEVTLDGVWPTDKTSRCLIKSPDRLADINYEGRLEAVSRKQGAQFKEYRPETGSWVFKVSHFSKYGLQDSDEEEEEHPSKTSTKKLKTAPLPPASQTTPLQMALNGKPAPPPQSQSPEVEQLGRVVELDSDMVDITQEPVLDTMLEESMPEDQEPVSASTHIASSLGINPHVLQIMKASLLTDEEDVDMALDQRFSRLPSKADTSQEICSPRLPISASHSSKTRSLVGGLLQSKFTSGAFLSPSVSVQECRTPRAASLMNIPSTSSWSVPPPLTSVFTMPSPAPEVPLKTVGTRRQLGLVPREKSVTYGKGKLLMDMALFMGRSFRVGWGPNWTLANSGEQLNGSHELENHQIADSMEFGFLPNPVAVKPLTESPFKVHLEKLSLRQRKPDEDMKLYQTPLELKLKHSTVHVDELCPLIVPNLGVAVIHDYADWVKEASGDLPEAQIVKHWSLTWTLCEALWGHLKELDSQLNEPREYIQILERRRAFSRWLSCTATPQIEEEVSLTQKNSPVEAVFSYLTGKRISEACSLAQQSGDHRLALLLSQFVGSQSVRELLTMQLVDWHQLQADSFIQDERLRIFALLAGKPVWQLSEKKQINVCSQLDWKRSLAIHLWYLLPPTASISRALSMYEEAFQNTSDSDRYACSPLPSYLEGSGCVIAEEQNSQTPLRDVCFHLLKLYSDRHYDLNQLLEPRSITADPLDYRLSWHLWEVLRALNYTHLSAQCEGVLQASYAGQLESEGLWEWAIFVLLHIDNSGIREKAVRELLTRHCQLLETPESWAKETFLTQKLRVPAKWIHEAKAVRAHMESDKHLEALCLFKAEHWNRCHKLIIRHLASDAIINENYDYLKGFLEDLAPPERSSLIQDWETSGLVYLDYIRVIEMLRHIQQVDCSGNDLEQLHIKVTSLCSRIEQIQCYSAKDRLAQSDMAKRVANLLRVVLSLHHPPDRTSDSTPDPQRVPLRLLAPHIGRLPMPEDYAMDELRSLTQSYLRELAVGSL

T2: NXT1 1-140 NTF2 (domain begin residue: 1, domain end residue: 140), Q9UKK6
T2 chain: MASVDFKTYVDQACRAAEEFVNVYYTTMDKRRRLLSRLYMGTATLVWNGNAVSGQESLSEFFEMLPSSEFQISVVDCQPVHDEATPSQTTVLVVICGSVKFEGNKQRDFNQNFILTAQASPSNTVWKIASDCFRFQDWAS

T3: NR4A2 327-598 Hormone_recep (domain begin residue: 327, domain end residue: 598), P43354
T3 chain: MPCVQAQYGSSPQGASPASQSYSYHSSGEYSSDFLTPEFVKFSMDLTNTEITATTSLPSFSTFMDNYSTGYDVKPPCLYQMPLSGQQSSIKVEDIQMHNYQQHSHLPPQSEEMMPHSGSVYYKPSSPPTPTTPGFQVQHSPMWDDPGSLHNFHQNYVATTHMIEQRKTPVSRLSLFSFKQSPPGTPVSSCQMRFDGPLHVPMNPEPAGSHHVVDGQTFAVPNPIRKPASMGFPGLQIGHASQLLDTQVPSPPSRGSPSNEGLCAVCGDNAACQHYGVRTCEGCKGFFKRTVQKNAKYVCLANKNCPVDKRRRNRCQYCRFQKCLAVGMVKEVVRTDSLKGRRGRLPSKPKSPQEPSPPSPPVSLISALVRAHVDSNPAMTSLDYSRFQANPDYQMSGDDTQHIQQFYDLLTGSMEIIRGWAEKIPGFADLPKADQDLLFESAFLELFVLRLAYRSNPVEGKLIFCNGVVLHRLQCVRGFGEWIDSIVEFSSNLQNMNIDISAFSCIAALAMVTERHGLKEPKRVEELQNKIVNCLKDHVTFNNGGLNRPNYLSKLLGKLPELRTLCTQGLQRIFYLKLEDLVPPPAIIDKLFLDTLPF

T4: NR1H3 204-447 Hormone_recep (domain begin residue: 204, domain end residue: 447), Q13133
T4 chain: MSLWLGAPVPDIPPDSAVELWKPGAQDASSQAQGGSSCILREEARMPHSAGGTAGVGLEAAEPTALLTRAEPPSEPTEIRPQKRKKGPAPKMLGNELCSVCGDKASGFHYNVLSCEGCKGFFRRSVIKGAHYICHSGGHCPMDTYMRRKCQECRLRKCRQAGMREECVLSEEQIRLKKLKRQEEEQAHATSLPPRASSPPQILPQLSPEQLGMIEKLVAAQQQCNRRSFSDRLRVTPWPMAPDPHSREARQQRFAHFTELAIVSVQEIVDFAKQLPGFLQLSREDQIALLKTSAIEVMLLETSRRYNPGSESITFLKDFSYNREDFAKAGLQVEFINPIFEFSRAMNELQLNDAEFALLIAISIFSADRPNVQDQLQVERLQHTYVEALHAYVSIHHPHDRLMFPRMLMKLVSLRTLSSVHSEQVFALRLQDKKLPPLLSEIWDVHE

T5: NR2C1 355-603 Hormone_recep (domain begin residue: 355, domain end residue: 603), P13056
T5 chain: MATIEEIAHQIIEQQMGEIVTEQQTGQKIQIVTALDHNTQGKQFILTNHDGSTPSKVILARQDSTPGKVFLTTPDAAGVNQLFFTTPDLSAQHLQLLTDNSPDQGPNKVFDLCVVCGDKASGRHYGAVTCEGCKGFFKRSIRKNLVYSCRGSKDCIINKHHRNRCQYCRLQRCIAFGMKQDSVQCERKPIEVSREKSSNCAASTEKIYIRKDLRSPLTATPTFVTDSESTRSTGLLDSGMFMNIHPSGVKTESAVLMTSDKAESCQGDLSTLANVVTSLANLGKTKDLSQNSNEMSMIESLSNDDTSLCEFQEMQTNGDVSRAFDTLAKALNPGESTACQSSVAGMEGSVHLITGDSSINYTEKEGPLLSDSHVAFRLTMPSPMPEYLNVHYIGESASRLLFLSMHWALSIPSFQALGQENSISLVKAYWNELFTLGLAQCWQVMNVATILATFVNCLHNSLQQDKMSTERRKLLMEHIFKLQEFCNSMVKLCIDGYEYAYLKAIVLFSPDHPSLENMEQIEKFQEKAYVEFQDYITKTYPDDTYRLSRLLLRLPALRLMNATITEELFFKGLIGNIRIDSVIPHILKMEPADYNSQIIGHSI

T6: NR1H4 256-474 Hormone_recep (domain begin residue: 256, domain end residue: 474), Q96RI1
T6 chain: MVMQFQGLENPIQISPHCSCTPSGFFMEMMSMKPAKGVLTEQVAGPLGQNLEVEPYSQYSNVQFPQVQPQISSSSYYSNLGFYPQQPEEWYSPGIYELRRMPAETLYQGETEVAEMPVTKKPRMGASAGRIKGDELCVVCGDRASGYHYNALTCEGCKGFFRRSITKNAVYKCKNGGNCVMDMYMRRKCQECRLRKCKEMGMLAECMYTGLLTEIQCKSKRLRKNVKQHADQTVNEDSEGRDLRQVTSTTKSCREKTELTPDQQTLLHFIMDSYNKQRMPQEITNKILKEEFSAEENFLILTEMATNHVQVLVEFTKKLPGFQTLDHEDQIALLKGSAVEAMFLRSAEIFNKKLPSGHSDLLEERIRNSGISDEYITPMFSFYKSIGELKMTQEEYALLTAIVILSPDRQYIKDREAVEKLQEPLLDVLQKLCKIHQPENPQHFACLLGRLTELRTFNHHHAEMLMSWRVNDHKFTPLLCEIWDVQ


Target: T1, NUP98 730-880 Nucleoporin2 (domain …
Experiment: phage ELISA signal ratio (GST-PRM binding over GST background); higher = stronger binding of peptide-phage to the PRM
How it was run: (§1)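 An M13 phage library with randomized hexadecapeptides on the gene-8 major coat protein, each peptide lacking cysteine and flanked by glycine, was selected for five rounds against human peptide recognition domains fused to the C-terminus of glutathione S-transferase (GST) and expressed in 96-well plates. Approximately 48 clones from rounds 4 and 5 went to phage ELISA. The reported value is the ELISA signal on the GST-domain fusion over the signal on GST alone, and positive clones were sequenced.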
In the case of WAEWDASQPDWVPEYQ, the “phage ELISA signal ratio” value is reported as 4.87. With MWEPELYDDFHEAVTY the “phage ELISA signal ratio” value was 18.1. For GYGWEELPPIMTVAPD, the “phage ELISA signal ratio” value was 23.2.

Each binder was assayed against NXF1 565-619 TAP_C (domain begin residue: 565, domain end residue: 619) in the same assay as above.
How it was run: as §1
With EFINFTWMEAMGTPNS the “phage ELISA signal ratio” value was 13.2. With SMEMMNFTWDPEWFIE the “phage ELISA signal ratio” value was 12.9. In the case of YPIEQFSFDIWDQMVE, the “phage ELISA signal ratio” value is reported as 12. EIEEFSFTWQPEWEVR was tested, and the “phage ELISA signal ratio” value was 8.54.

Target: T2, NXT1 1-140 NTF2 (domain begin residue: …
Experiment: as above
How it was run: as §1
MWIYNEKWDMFLPYKL was tested, and the “phage ELISA signal ratio” value was 20.3.

What follows are binders tested against NXF1 203-359 LRR_1 (domain begin residue: 203, domain end residue: 359) in the same assay as above.
How it was run: as §1
For FEMLWREHMEKFDVEV, the “phage ELISA signal ratio” value was 28.4. In the case of FEELWLKHTAVSKTTE, the “phage ELISA signal ratio” value is reported as 32.5. FENYWKGYQEVPLESR was tested, and the “phage ELISA signal ratio” value was 18.9.

These binders were tested against NR2E3 154-410 Hormone_recep (domain begin residue: 154, domain end residue: 410), Q9Y5X4 in the same assay as above.
Sequence of NR2E3 154-410 Hormone_recep (domain begin residue: 154, domain end residue: 410), Q9Y5X4 (Q9Y5X4 whole entry): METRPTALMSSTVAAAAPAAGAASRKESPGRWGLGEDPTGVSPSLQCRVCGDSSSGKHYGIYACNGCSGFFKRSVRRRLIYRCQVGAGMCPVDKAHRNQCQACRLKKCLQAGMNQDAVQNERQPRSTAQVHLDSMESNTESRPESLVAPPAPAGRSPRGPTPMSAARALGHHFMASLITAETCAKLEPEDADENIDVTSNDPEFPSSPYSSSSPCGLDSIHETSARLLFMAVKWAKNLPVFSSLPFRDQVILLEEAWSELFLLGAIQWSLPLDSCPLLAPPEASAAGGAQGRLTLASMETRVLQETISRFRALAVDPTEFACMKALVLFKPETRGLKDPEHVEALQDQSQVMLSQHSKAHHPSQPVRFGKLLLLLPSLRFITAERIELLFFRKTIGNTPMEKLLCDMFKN
How it was run: as §1
DEWWMFYPQPMYDLWH was tested, and the “phage ELISA signal ratio” value was 6.08.

Each binder was assayed against PABPC1 544-623 PABP (domain begin residue: 544, domain end residue: 623) in the same assay as above.
How it was run: as §1
For TIDWESVIKTYSPWLD, the “phage ELISA signal ratio” value was 29.8. In the case of QQLADIPTYEWLQRNH, the “phage ELISA signal ratio” value is reported as 27. In the case of KPVPSFWVDWHVQAMT, the “phage ELISA signal ratio” value is reported as 20.9.

Target: T3, NR4A2 327-598 Hormone_recep (domain …
Experiment: as above
How it was run: as §1
With SHDMYEMIMWFFYQTE the “phage ELISA signal ratio” value was 14.5. With TMSLWPSSWDIITLNS the “phage ELISA signal ratio” value was 15. QWSVEPWWHEMVIQGI was tested, and the “phage ELISA signal ratio” value was 24.1. With LNDSEQWFTWAYKYVD the “phage ELISA signal ratio” value was 9.75. GWSPWYEGRGVDWMTW was tested, and the “phage ELISA signal ratio” value was 5.78.

Target: T4, NR1H3 204-447 Hormone_recep (domain …
Experiment: as above
How it was run: as §1
DYPEVEWLTQQWDFWS was tested, and the “phage ELISA signal ratio” value was 17. With YPEIAWLQQMMQSDSR the “phage ELISA signal ratio” value was 28.4. TQEMWDWVMMIEMTEF was tested, and the “phage ELISA signal ratio” value was 14. In the case of EMLLDQQMWEWVQAMS, the “phage ELISA signal ratio” value is reported as 26.9.

Target: T5, NR2C1 355-603 Hormone_recep (domain …
Experiment: as above
How it was run: as §1
With MPDVPYQWVDLTEWFM the “phage ELISA signal ratio” value was 15. PYTGIWFGEYLHNFIP was tested, and the “phage ELISA signal ratio” value was 9.25.

Each binder was assayed against NR5A1 221-461 Hormone_recep (domain begin residue: 221, domain end residue: 461), Q13285 in the same assay as above.
Sequence of NR5A1 221-461 Hormone_recep (domain begin residue: 221, domain end residue: 461), Q13285 (Q13285 whole entry): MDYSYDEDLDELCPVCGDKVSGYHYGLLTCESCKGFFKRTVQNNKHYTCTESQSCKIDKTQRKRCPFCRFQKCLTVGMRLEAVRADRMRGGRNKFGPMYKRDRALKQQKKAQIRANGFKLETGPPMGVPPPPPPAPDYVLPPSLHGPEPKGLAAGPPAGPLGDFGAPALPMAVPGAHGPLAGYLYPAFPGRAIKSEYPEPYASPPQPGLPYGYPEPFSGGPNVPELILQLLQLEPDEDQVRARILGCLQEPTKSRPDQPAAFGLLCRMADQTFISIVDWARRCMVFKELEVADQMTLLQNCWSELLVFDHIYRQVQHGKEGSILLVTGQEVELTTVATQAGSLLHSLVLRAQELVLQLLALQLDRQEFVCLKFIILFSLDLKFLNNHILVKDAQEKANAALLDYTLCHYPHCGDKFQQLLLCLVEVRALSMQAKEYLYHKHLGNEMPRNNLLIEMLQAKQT
How it was run: as §1
In the case of PYHDSWFYWPGLTEGV, the “phage ELISA signal ratio” value is reported as 5.49.

Target: T6, NR1H4 256-474 Hormone_recep (domain …
Experiment: as above
How it was run: as §1
For GDLEQHLMEWWTREVF, the “phage ELISA signal ratio” value was 12.3. In the case of WQEWLDYTVESQYTLV, the “phage ELISA signal ratio” value is reported as 7.27.
